In PubChem BioAssay (NCI):
Compounds without any hit were thinned out: in the full panel of roughly 79,000, 15% have a hit. The source made the active and inactive calls. No stated cut-off is given here; in the data, active means growth inhibition above about 70%; inactive means the rest.

What was measured:
[1] = NCI Yeast Anticancer Drug Screen. Data for the rad50 strain (AID 155);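 further: 0% = growth of vehicle-only cultures of the same strain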; settings: S. cerevisiae rad50 strain growth inhibition, active compounds read high
In short: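 Growth of the mutant yeast was measured after compound exposure and referenced to vehicle-treated cultures.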

[2] = NCI Yeast Anticancer Drug Screen. Data for the mec2-1 strain (AID 157); settings: S. cerevisiae mec2-1 strain, active compounds read high
In short: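 mec2-1 yeast strain, carrying an alteration in DNA damage repair or cell cycle control, was exposed to compounds; growth inhibition was measured relative to vehicle-treated controls.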

[3] = NCI Yeast Anticancer Drug Screen. Data for the sgs1 mgt1 strain (AID 161);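 further: 0% = growth of cultures given vehicle only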; settings: S. cerevisiae sgs1 mgt1 strain, active compounds read high
In short: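 Yeast cells carrying a defined DNA-repair defect were exposed to test compounds. Growth inhibition was measured relative to vehicle-treated controls.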

[4] = NCI Yeast Anticancer Drug Screen. Data for the cln2 rad14 strain (AID 165);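 further: 0% = growth equal to vehicle treated cultures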; settings: S. cerevisiae cln2 rad14 strain, active compounds read high
In short: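 Yeast carrying cln2 and rad14 alterations (cell cycle control and DNA damage repair) were exposed to compounds. Growth inhibition was measured against vehicle-treated controls.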

[5] = NCI Yeast Anticancer Drug Screen. Data for the bub3 strain (AID 167); settings: S. cerevisiae bub3 mutant strain, active compounds read high
In short: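 Whole-cell yeast assay. The mutant strain was incubated with compounds, and growth inhibition was determined by comparison with vehicle-treated cells.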

[6] = NCI Yeast Anticancer Drug Screen. Data for the mlh1 rad18 strain (AID 175); settings: S. cerevisiae mlh1 rad18 strain growth inhibition, active compounds read high
In short: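 Growth inhibition of the yeast strain was measured after compound exposure and expressed relative to vehicle-treated controls. The strain carries defined defects in DNA damage repair.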

[7] = at 5.0 µM (retest, dose inferred, filed as 0.5)
[8] = at 50.0 µM (retest, dose inferred, filed as 5.0)

Row | Structure (SMILES) | growth inhibition [1, 7] | growth inhibition [1, 8] | growth inhibition ([1]; at 50.0 µM) | growth inhibition [2, 7] | growth inhibition [2, 8] | growth inhibition ([2]; at 50.0 µM) | growth inhibition [3, 7] | growth inhibition [3, 8] | growth inhibition ([3]; at 50.0 µM) | growth inhibition [4, 7] | growth inhibition [4, 8] | growth inhibition ([4]; at 50.0 µM) | growth inhibition [5, 7] | growth inhibition [5, 8] | growth inhibition ([5]; at 50.0 µM) | growth inhibition [6, 7] | growth inhibition [6, 8] | growth inhibition ([6]; at 50.0 µM)
1 | CCCCCCCCC(=O)OCCCC(CCC(CCC1CCCO1)OC(=O)CCCCCCCC)OC(=O)CCCCCCCC (stereo not given) | -19% (inactive) | 10% (inactive) | 82.3% (active) | 3% (inactive) | 12% (inactive) | 37% (inactive) | -12% (inactive) | 33% (inactive) | 42.4% (inactive) | -17% (inactive) | 31% (inactive) | 14.3% (inactive) | -7% (inactive) | 12% (inactive) | 29.8% (inactive) | -2% (inactive) | 23% (inactive) | 62.4% (inactive)
2 | Cc1cc(Br)c2nsnc2c1[N+](=O)[O-] | 33% (inactive) | 94% (active) | 54.4% (inactive) | 43% (inactive) | 97% (active) | 78.5% (active) | 30% (inactive) | 85% (active) | 80.8% (active) | 32% (inactive) | 88% (active) | 71.2% (active) | 20% (inactive) | 87% (active) | 68.7% (inactive) | 37% (inactive) | 95% (active) | 77.9% (active)
3 | CCN(CC)CC(O)c1cc(-c2ccc(Cl)cc2)nc2cc(Cl)ccc12 (stereo not given) | 2% (inactive) | 99% (active) | 98% (active) | -3% (inactive) | 100% (active) | 93.9% (active) | -1% (inactive) | 99% (active) | 99.7% (active) | -2% (inactive) | 99% (active) | 47.9% (inactive) | -3% (inactive) | 99% (active) | 78.5% (active) | 11% (inactive) | 99% (active) | 98.3% (active)
4 | CCc1cccc(CC)c1N1C(=O)C=CC1=O | 45% (inactive) | 78% (active) | 92.7% (active) | 45% (inactive) | 89% (active) | 94.2% (active) | 99% (active) | 100% (active) | 94% (active) | 88% (active) | 99% (active) | 92.1% (active) | 100% (active) | 100% (active) | 92.6% (active) | 38% (inactive) | 87% (active) | 93.3% (active)
5 | CCCCCCCCCCCCNCCCc1ccccc1 | 99% (active) | 98% (active) | 98.1% (active) | 100% (active) | 99% (active) | 99.2% (active) | 100% (active) | 99% (active) | 98.5% (active) | 99% (active) | 97% (active) | 98.8% (active) | 99% (active) | 99% (active) | 98% (active) | 99% (active) | 99% (active) | 98.5% (active)
